Composite z-score and z-score data for 15 compounds are collected here from PubChem BioAssay.

The source made the active and inactive calls. Unless noted, the rule behind the calls is not given here.

Assay [1] relates to Wnt5a (protein binding on small-molecule microarray). Briefly: small molecules binding Wnt5a protein – biophysical, small-molecule microarray, 635/667 nm fluorescence, primary screen (AID 1142).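 Note: fluorescence read at 667 nm with signal to noise per printed feature.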 Particulars: 635 nm fluorescence, higher = more signal.
The nature of assay [2]: ATP-based viability of Huh7 replicon cells – cell-based, CellTiter-Glo luminescence, basal, 48 h, cytotoxicity control for HCV replication inhibitor project, primary screen (AID 1143).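 Note: Huh7 hepatoma cells carrying a hepatitis C replication reporter with no stimulus; test concentration not given here.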 The conditions noted are these: higher = more signal, called active from +8 up or from −8 down. In general terms: Replicon systems follow genome replication, usually without infectious particles.

The nature of assay [3]: Pseudomonas biofilm growth suppression – PAO1 strain, BacTiter-Glo luminescence, LB-PBS, primary screen (AID 1144). The conditions noted are these: P. aeruginosa PAO1 biofilm, 12 h, higher = more signal.
The nature of assay [4]: basal CRE-LacZ reporter activity in PC12 – cell-based, unstimulated, primary screen (AID 1145). The conditions noted are these: no forskolin, luminescence, 4.5 h, higher = more signal, called active from +8 up or from −8 down.
The nature of assay [5]: forskolin-driven CRE-LacZ activity in PC12 – cell-based, CRE-LacZ reporter, forskolin-stimulated, primary screen (AID 1146).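 Note: PC12 cells with 6xCRE LacZ reporter stimulated by forskolin 10 µM; beta-galactosidase reporter signal reflecting CREB driven transcription.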 The conditions noted are these: luminescence, 4.5 h, higher = more signal, called active from +8 up or from −8 down.
The target in assay [6] is Streptavidin (Streptomyces avidinii) (UniProt P22629). Briefly: compounds binding control protein streptavidin – biophysical, small-molecule microarray, 635/667 nm fluorescence, artefact control for SMM compound annotation, primary screen (AID 1147).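 Note: signal reflects streptavidin binding to arrayed compounds as a control protein.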 Particulars: higher = more signal.
Chain of Streptavidin (Streptomyces avidinii) (P22629 whole entry, looked up): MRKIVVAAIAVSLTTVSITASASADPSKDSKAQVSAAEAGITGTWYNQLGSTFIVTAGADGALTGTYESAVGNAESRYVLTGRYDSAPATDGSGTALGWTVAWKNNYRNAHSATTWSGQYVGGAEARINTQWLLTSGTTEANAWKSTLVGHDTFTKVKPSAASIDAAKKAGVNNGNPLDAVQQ
Assay [7] can be described thus: probe aInhba binding on compound microarray – biochemical, small-molecule microarray, 635/667 nm fluorescence, primary screen (AID 1148).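 Note: score merges 667nm spot fluorescence with signal-to-noise for antibody binding to printed compounds.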 The conditions noted are these: higher = more signal.
The target of assay [8] is Torsin-1A (Homo sapiens) (UniProt O14656). Briefly: TOR1A wild-type binding on microarray – cell lysate, small-molecule microarray, lysate, 635/667 nm, primary screen (AID 1149). Particulars: COS7 hTOR1A-WT lysate, 635 nm fluorescence, higher = more signal.
Chain of Torsin-1A (Homo sapiens) (O14656 whole entry, looked up): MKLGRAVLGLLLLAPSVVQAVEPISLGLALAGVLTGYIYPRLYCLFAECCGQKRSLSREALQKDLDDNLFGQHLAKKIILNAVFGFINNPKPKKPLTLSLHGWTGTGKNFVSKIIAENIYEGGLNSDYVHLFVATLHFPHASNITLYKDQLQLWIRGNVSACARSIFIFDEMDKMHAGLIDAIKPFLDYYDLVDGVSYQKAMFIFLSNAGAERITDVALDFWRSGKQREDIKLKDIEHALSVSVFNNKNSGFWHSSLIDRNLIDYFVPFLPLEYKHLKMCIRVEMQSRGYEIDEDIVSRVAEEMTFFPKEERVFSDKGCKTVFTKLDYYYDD
The target is the same in assay [9]. Briefly: torsin A mutant lysate binding on microarrays – cell lysate, small-molecule microarray, COS7 lysate, 635/667 nm fluorescence, primary screen (AID 1150).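 Note: score pools 667 nm emission and signal to noise measuring lysate protein binding.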 Particulars: COS7 hTOR1A mutant lysate, 635 nm fluorescence, higher = more signal.
Assay [10] has as its system Sonic hedgehog protein (Shh). The assay is described as follows: Sonic hedgehog microarray binding compounds – biochemical, small-molecule microarray, 635/667 nm fluorescence, primary screen (AID 1151).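 Note: Shh protein binding to compounds spotted on small-molecule microarray slides; score combines spot fluorescence intensity with signal-to-noise across triplicate slides.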 The conditions noted are these: 635 nm fluorescence, higher = more signal.

For the compound `CCOC(=O)[C@H](CC(C)C)NC(=O)CCC1CC(OC(=O)NCc2cccc3ccccc23)CC2(CCCC(COC(=O)NCCOc3ccccc3)O2)O1` (stereo not given in full), the composite z-score worked out at 0.746 in [1]; 0.628 in assay [6]; 0.0248 in assay [7]; 0.236 with Torsin-1A (Homo sapiens) [8]; 0.117 with Torsin-1A (Homo sapiens) [9]; 0.805 in assay [10]. The z-score is -0.248 (inactive) in assay [2], -0.477 (inactive) in assay [3], -0.526 (inactive) in [4] and -0.519 (inactive) in assay [5].
`COC(=O)[C@@H]1CC[C@H](C)[C@@H](c2ccc(C)cc2)N1C(=O)c1ccc(C=NO[C@H](C)c2cn([C@H](CO)Cc3ccccc3)nn2)cc1`: the composite z-score in [1] came to 0.247; in [6], 0.0407; in [7] it was 0.288; with Torsin-1A (Homo sapiens) [8], 0.278; with Torsin-1A (Homo sapiens) [9], 0.277; in [10], 0.682. Besides, the z-score in [2] is -0.63 (inactive); in assay [3], 0.0292 (inactive); in [4], 8.24 (active); in assay [5], 0.371 (inactive).
On to `CC(C)CON=C1C[C@@H](O)[C@@H](O)[C@@H]2[C@@H]3C(=O)N(Cc4ccc5c(c4)OCO5)C(=O)[C@@H]3CC[C@H]12`, for which the composite z-score was 0.365 in assay [1]; 1.23 in assay [6]; -0.0589 in assay [7]; 0.217 with Torsin-1A (Homo sapiens) [8]; 0.739 in the assay with Torsin-1A (Homo sapiens) [9]; 1.45 in assay [10]. The z-score in [2] was -0.365 (inactive); in assay [3] it was 1.01 (inactive); in assay [4], 0.242 (inactive); in assay [5], 0.201 (inactive).
For `CC(CCN1CCCc2nc(C)c(C)cc21)=NO[C@@H](C)c1cc(-c2c(C)cc(C)cc2C)no1`, the composite z-score was 0.0353 in assay [1]; 0.327 in assay [6]; 0.111 in assay [7]; 0.464 with Torsin-1A (Homo sapiens) [8]; -0.184 with Torsin-1A (Homo sapiens) [9]; 0.54 in [10]. In addition, the z-score in assay [2] is -0.636 (inactive); in assay [3], -0.501 (inactive); in assay [4], -0.0591 (inactive); in [5], -0.559 (inactive).
Turning to `CO[C@@H]1COC(=O)[C@@H](C)COC(=O)[C@@H](C)NC(=O)CC=C[C@@H]1C`, the composite z-score in assay [1] was 0.102; in assay [6], -0.457; in [7], -0.246; in the assay with Torsin-1A (Homo sapiens) [8] it was 1.65; in the assay with Torsin-1A (Homo sapiens) [9] it was 0.717; in assay [10], 1.51. In addition, the z-score in assay [2] is -4.69 (inactive); in [3], -2.01 (inactive); in assay [4], -0.129 (inactive); in assay [5], -0.694 (inactive).
For the compound `CO[C@H]1COC(=O)CC=C[C@@H](C)[C@H](OC)COC(=O)CCC[C@@H]1C`, the composite z-score in [1] was -0.0494; in [6], 0.0616; in assay [7], -0.153; in the assay with Torsin-1A (Homo sapiens) [8], 1.89; with Torsin-1A (Homo sapiens) [9], 0.33; in assay [10], 1.18. Also, the z-score is -0.127 (inactive) in [2], -0.913 (inactive) in assay [3], -0.482 (inactive) in [4] and 0.0877 (inactive) in assay [5].
In the case of `CCOC(=O)NN=C1C[C@@H](O)[C@@H](O)[C@@H]2[C@@H]3C(=O)N(c4ccc(F)cc4F)C(=O)[C@@H]3CC[C@@H]12`, the composite z-score in assay [1] was 0.0054; in assay [6], 0.309; in [7], -0.016; with Torsin-1A (Homo sapiens) [8] it was 0.308; in the assay with Torsin-1A (Homo sapiens) [9], 0.12; in assay [10], 0.219. In addition, the z-score in assay [2] was 0.176 (inactive); in [3], 0.449 (inactive); in [4], -0.0211 (inactive); in assay [5], 0.34 (inactive).
With `COc1cc(O)c(C(=O)C=Cc2ccc3c(c2)OCO3)c(OC)c1`, the composite z-score in assay [1] was 0.0926; in assay [6], -0.379; in assay [7], -0.0332; with Torsin-1A (Homo sapiens) [8], -0.404; with Torsin-1A (Homo sapiens) [9] it was -0.19; in [10], 0.782. Also, the z-score is -2.56 (inactive) in assay [2], 1.1 (inactive) in assay [3], 0.286 (inactive) in assay [4] and 0.528 (inactive) in assay [5].
For the compound `O=C1[C@H]2[C@H]3[C@H](O)[C@H](O)CC(=NOCc4ccccc4)[C@@H]3CC[C@H]2C(=O)N1C[C@@H]1CCCO1`, the composite z-score in [1] was 0.0388; in [6] it was 0.632; in assay [7], -0.157; with Torsin-1A (Homo sapiens) [8] it was 0.304; in the assay with Torsin-1A (Homo sapiens) [9], 0.198; in [10] it was 0.317. In addition, the z-score in assay [2] is 0.379 (inactive); in assay [3], -0.614 (inactive); in assay [4], -0.115 (inactive); in assay [5], 0.105 (inactive).
For the compound `CC(C)=CCCC(C)=CCON=C1C[C@@H](O)[C@@H](O)[C@@H]2[C@@H]3C(=O)N(c4ccc(F)cc4F)C(=O)[C@@H]3CC[C@H]12`, the composite z-score is -0.112 in assay [1]; 0.0534 in [6]; -0.0178 in [7]; -0.37 with Torsin-1A (Homo sapiens) [8]; 0.171 with Torsin-1A (Homo sapiens) [9]; 1.01 in assay [10]. Moreover, the z-score in [2] was -5.27 (inactive); in assay [3], -0.206 (inactive); in assay [4] it was -1.2 (inactive); in [5], -0.358 (inactive).
Take `COc1cccc([C@H]2Oc3ccc(OC)cc3C(=NO[C@@H](C)c3cn([C@H](CO)Cc4ccccc4)nn3)[C@@H]2O)c1`: the composite z-score in assay [1] was -0.353; in [6] it was 0.326; in assay [7], -0.0986; with Torsin-1A (Homo sapiens) [8] it was -0.44; in the assay with Torsin-1A (Homo sapiens) [9] it was -0.137; in [10], -0.243. Also, the z-score was -0.404 (inactive) in assay [2], 0.0128 (inactive) in [3], 6.77 (inactive) in assay [4] and 0.661 (inactive) in [5].
With `CCOC(=O)[C@H](CC(C)C)NC(=O)CCC1CC(OC(=O)NCc2cccc3ccccc23)CC2(CCCC(COC(=O)NCCOC)O2)O1` (stereo not given in full), the composite z-score in assay [1] was 0.238; in [6], 0.0772; in assay [7], 0.119; with Torsin-1A (Homo sapiens) [8], -0.114; with Torsin-1A (Homo sapiens) [9], 0.753; in assay [10], 1.03. For the same compound, the z-score in [2] was -1.3 (inactive); in [3], -0.656 (inactive); in assay [4], -0.526 (inactive); in [5] it was 0.389 (inactive).
Take `CSCC[C@@H]1NC(=O)CC=C[C@@H](C)COC(=O)[C@@H](C)COC1=O`: the composite z-score was -0.0993 in assay [1]; -1.03 in [6]; -0.0736 in assay [7]; 2.66 with Torsin-1A (Homo sapiens) [8]; 2.1 with Torsin-1A (Homo sapiens) [9]; 1.81 in assay [10]. Besides, the z-score in [2] was -0.184 (inactive); in assay [3], 0.117 (inactive); in assay [4], -0.476 (inactive); in assay [5], -0.846 (inactive).
On to `CC(CCN1CCCCc2nc(C)c(C)cc21)=NOC[C@@H](C)[C@H](OCc1ccccc1)C(C)C`, for which the composite z-score in [1] was -0.876; in assay [6] it was -2.45; in assay [7], -0.37; with Torsin-1A (Homo sapiens) [8], -1.62; with Torsin-1A (Homo sapiens) [9] it was -1.49; in assay [10], -0.689. For the same compound, the z-score in [2] was -1.07 (inactive); in assay [3], -0.4 (inactive); in assay [4], 0.262 (inactive); in [5], 0.264 (inactive).
As for `COC(=O)CC=C[C@H](C)[C@@H](OCc1cccc(Br)c1)[C@@H](C)[C@H](OC)C1CCCCC1`, the composite z-score in assay [1] was -0.375; in assay [6] it was -0.243; in assay [7], -0.128; with Torsin-1A (Homo sapiens) [8], 0.312; with Torsin-1A (Homo sapiens) [9] it was -0.119; in assay [10], 0.341. In addition, the z-score is 0.137 (inactive) in assay [2], 0.781 (inactive) in assay [3], -1.05 (inactive) in assay [4] and -1.25 (inactive) in assay [5].
